Bioassay records deposited in PubChem by several laboratories.
CSC inhib: cancer stem cell viability inhibitors, primary screen, luminescence. cancer stem cell-like cells viability. inhibition, % at 7.5 µM. hit rate 1.1% among 300,000. AID 2717, 2010; in the data active = inhibition above about 75%; tested in HMLE shEcad cells
Beta cell apopt: inhibitors of cytokine-induced beta cell apoptosis, primary screen, luminescence. INS-1E cytokine-induced death, ATP luminescence, 48 h; percent of positive-control rescue, neutral wells zero. protection from apoptosis, % (no concentration beside the values). hit rate 0.8% among 300,000. AID 435005, 2010;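 active = Every replicate reaches about 75%, or at least half do and their mean reaches it too, limit read from the data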;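 note: 0% = cytokine-treated negative control wells and 100% = positive control rescue; higher means more ATP so stronger rescue from cytokine killing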
GRIN3A LBD mod: binders of NR3A ligand-binding domain, primary screen, biophysical, differential scanning fluorimetry, uHTS; Glutamate receptor ionotropic, NMDA 3A (GRIN3A) ligand-binding domain; NR3A LBD differential scanning fluorimetry, Tm shift; 0% = protein alone, 100% = glycine-bound protein; Tm shift relative to glycine control, % at 25 µM; hit rate 2.5% among 340,000; AID 1259313, 2017;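 active = melting temperature shift of at least 10% of the positive control shift, at one fixed dose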
Gli-Sufu antag: Gli-Sufu pathway antagonists, primary screen, luciferase luminescence, Sufu-KO-LIGHT cells, uHTS; inhibition, % at 5 µM; hit rate 0.74% among 340,000; Sufu-KO-LIGHT fibroblasts, Gli luciferase reporter luminescence; AID 588413, 2011;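 active = inhibition above about 55%, limit read from the data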;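 note: 0% = DMSO-treated cells and 100% = wells with medium but no cells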
Mdm2-MdmX inh: inhibitors of human Mdm2-MdmX association, primary screen, cell-based, luminescence, split luciferase, SaOS-2, uHTS; Protein Mdm4 (Homo sapiens) + E3 ubiquitin-protein ligase Mdm2 (Homo sapiens), …; SaOS-2 split-luciferase Mdm2/MdmX complementation; inhibition, % at 8 µM; hit rate 3% among 330,000; AID 485346, 2010;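 active = inhibition of at least 50% at 8 µM in the primary screen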
Target sequence (O15151 whole entry, looked up): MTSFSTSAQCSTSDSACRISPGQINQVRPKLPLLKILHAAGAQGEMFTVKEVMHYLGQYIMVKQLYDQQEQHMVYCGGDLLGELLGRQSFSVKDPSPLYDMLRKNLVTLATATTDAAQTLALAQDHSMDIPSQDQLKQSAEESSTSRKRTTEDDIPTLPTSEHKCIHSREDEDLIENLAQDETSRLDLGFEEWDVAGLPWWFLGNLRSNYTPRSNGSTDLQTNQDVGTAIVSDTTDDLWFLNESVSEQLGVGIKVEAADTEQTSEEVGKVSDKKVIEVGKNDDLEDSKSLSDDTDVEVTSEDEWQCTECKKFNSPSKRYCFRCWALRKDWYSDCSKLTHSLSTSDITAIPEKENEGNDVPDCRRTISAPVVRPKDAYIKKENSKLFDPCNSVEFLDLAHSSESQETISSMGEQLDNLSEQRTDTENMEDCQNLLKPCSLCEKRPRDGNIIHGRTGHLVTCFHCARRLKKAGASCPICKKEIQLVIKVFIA
Target sequence (Q00987 whole entry, looked up): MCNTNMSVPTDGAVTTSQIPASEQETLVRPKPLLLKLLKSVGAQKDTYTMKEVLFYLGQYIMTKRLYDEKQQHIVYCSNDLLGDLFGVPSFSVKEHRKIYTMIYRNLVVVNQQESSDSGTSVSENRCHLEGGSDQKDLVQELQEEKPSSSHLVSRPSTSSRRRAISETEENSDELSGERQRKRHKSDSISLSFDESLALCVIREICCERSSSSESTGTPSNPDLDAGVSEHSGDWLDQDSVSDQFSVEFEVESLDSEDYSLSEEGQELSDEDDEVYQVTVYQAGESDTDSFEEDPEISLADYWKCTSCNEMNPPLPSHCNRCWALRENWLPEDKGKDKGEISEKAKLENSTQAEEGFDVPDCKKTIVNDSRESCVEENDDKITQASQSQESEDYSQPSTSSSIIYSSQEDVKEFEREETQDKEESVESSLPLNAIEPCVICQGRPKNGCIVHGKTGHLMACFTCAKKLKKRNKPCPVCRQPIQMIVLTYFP
MPTP inh: mitochondrial permeability transition pore inhibitors, primary screen, biochemical, isolated mouse mitochondria, absorbance; inhibition, % at 10 µM; hit rate 1.4% among 360,000; Ca2+ swelling absorbance, 30 min;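 active = inhibition of 50% or more, scaled per plate between neutral and stimulator controls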;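 note: 0% = DMSO wells given calcium and 100% = 1 mM EGTA wells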
MPTP counter: fluorescence retest of MPTP screen hits in isolated mitochondria, single concentration; shares compounds with MPTP inh; membrane potential, Rhodamine 123 fluorescence; inhibition, % at 10 µM; hit rate 78% among 5,000; AID 624504, 2012; in the data active = inhibition above about 22%;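 note: 0% = DMSO vehicle and 100% = positive control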
MPTP swell DR: mitochondrial permeability transition pore inhibitors, dose response, biochemical, absorbance, uHTS hits; shares compounds with MPTP inh; isolated mitochondria swelling; IC50, µM; hit rate 58% among 780; AID 651561, 2012; in the data active = IC50 below about 20 µM
MPTP cs DR: fluorescent counter-screen in isolated mitochondria, dose response, counter-screen for MPTP inhibitor project, biochemical, fluorescence, uHTS hits; shares compounds with MPTP inh; isolated mitochondria counterscreen, fluorescence read-out; IC50, µM; hit rate 49% among 780; in the data active = IC50 below about 80 µM
Active calls of the source: *; / = no result shown. The list is not random: actives were taken first. Their share in the collection is about 6.6%.

SMILES	CSC inhib	Beta cell apopt	GRIN3A LBD mod	Gli-Sufu antag	Mdm2-MdmX inh	MPTP inh	MPTP counter	others
O=[N+]([O-])c1ccc(N/N=C\c2ccccc2OCc2ccccc2)cc1	/	6	20*	-5	9	97*	76*
Nc1nonc1C(=O)NCCN=Cc1cc(Cc2ccccc2)cc(Br)c1O	/	-3	2	0	22	64*	31*
Cc1cc([N+](=O)[O-])ccc1NC(=O)/C=C/c1cccs1	1	2	-7	-62	-41	83*	31*
CN(C)S(=O)(=O)c1ccc(NC(=O)CCNC(=O)c2ccc([N+](=O)[O-])cc2)cc1	2	4	0	-2	-3	0	/
O=CNC1(c2ccccc2)CCCCC1	/	/	-2	-1	/	-1	/
O=C(O)c1ccc(-c2nc(-c3ccccc3)c(-c3cccs3)[nH]2)cc1	-19	-3	1	-9	8	0	/
CCOC(=O)Cc1csc(SCC(=O)c2c(N)n(CC(C)C)c(=O)n(C)c2=O)n1	5	/	0	-6	15	78*	24*
O=C(O)c1ccc(N2CCN(c3ccc(Cl)cc3)CC2)c([N+](=O)[O-])c1	/	/	-1	5	10	0	/
O=C1NC(=S)S/C1=C\c1cccc([N+](=O)[O-])c1	/	/	12*	-1	/	82*	95*
Cc1ccc(Cl)cc1-c1cc(C(=O)Nc2ccc(F)cc2)[nH]n1	/	/	/	/	/	64*	96*
CC1(C(=O)NS(=O)(=O)c2ccc(C#N)cc2)CCN1C(=O)CC1CC1 (stereo not drawn)	/	/	/	/	/	0	/
Cc1ccc(NC(=O)Nc2nc3ccc(S(C)(=O)=O)cc3s2)cc1	/	/	28*	-10	14	65*	70*
COC1CCC2(C)C(=CCC3C4CC(O)CC4(C)CCC32)C1 (stereo not drawn)	/	/	-1	2	/	81*	73*
O=C(Cc1ccccc1)Nc1ccccc1N1CCOCC1	-4	4	-1	8	-6	-1	/
O=C(CSc1ccc([N+](=O)[O-])cc1)Nc1cccc(S(=O)(=O)Nc2ccccc2F)c1	1	-12	24*	6	11	87*	68*
C=CCC1(CC=C)CCCN1C(=O)c1cc(COc2ccc(C)nc2)on1	3	105*	2	77*	-42	99*	90*
CC1(C)Cc2c(cnn2-c2ccc(F)cc2)C(NC(=O)c2ccco2)C1 (stereo not drawn)	12	-3	-3	12	1	0	/
Cc1ccc(NC(=S)NNC(=S)NC2CCCCC2)cc1	8	5	1	5	-6	9	/
O=C(Cn1ccccc1=S)c1ccc(Cl)c(Cl)c1	5	-4	1	-6	-6	2	/
COCCCNC(=O)c1cc(OC)c(OC)c(OC)c1	-16	1	0	1	21	-2	/
CCOc1ccc(NC(=O)c2ccc3c(c2)S(=O)(=O)N=C2CCCCCN23)cc1	/	/	/	/	/	1	/
Cn1nnnc1SCCNCc1cc(Cl)ccc1OCc1ccccc1	3	33	-2	22	-10	83*	31*
O=C(CN1CCOCC1)Nc1ccc(-c2nc3ccccc3[nH]2)cc1	-5	2	-7	10	-32	0	/
Cc1ccc(NC(=O)CSc2ccccc2NC(=O)c2cccc(Cl)c2)cc1Cl	16	17	-5	-1	27	80*	-5	MPTP swell DR=>100;MPTP cs DR=6.3*
O=C(c1ccc2ccccc2n1)N1CCN(S(=O)(=O)c2ccccc2)CC1	-3	-4	0	-3	6	-2	/
SMILES	CSC inhib	Beta cell apopt	GRIN3A LBD mod	Gli-Sufu antag	Mdm2-MdmX inh	MPTP inh	MPTP counter	others
CSc1ccc(NC(=O)N2CCC(C(=O)c3ccc(F)cc3)CC2)cc1	-37	10	-1	-10	21	1	/
CC(C)(C)c1ccc(NC(=O)Nc2ccc(F)cc2)cc1	1	18	14*	-86	-135	99*	88*
N#CCSc1n[nH]c2nc3c(c(=O)n12)C1(CCCC1)Cc1ccccc1-3	22	-9	-3	9	0	-14	/
CC(C)(C)OC(=O)NCCC(=O)N/N=C/c1cccc2cccnc12	-2	-4	0	8	27	1	/
Cc1cc(/C=C2/SC(=S)N(c3cccc(C(F)(F)F)c3)C2=O)c(C)n1-c1cccnc1	53	/	-11	71*	38	105*	87*
Cc1c(O)ccc(/C(Cc2ccc3ccccc3n2)=N\O)c1O	12	18	-9	-68	-35	73*	35*
c1ccc2c(c1)-c1nc3ccccc3cc1C2N1CCOCC1 (stereo not drawn)	/	/	1	0	/	0	/
O=[N+]([O-])c1cc(NS(=O)(=O)c2ccc(Cl)nc2)ccc1Cl	22	15	1	-6	14	85*	97*
Cn1c(=O)c2[nH]c(COc3ccc(C(C)(C)C)cc3)nc2n(C)c1=O	28	30	-3	4	2	96*	70*
COc1cccc(C(=O)NCCCn2ccnc2)c1	-13	-7	3	1	3	0	/
Cc1onc(-c2ccccc2)c1CNC(=O)Nc1ccccc1	-10	3	2	7	-5	5	/
N#Cc1c(SCC(=O)Nc2nc3ccccc3s2)sc2c(O)cc(=O)[nH]c12	-6	4	5	-1	29	0	/
COc1ccc(C(=O)N(Cc2ccccc2)c2cccc(C)c2)c(OC)c1OC	-9	0	2	8	18	1	/
COc1ccc2nc(SCC(=O)NCc3ccccc3)[nH]c2c1	-7	-6	1	39	1	2	/
CC(Sc1nnc(-c2ccncc2)n1-c1ccc(F)cc1)C(=O)NC1CC1 (stereo not drawn)	-7	-4	0	5	-13	-2	/
O=S(=O)(c1ccc(F)c(F)c1F)N1CCN(c2ncnc3sccc23)CC1	40	87*	-6	27	31	68*	87*
COc1ccc(CCNc2ncnc3sc(C)cc23)cc1OC	3	107*	3	69*	10	101*	96*
CCC(C)Nc1nc(OC(C(F)(F)F)C(F)(F)F)nc(OC(C(F)(F)F)C(F)(F)F)n1 (stereo not drawn)	19	4	1	-10	16	60*	60*
